Among the data in PubChem BioAssay (NCI) are growth values, retold here.

Among the test systems are HCT-15 colon; HT29 colon; U251 CNS; PC-3 prostate; SK-MEL-5 melanoma; UACC-62 melanoma; LOX IMVI melanoma; SK-MEL-28 melanoma; SK-MEL-2 melanoma; EKVX NSCLC; SN12C renal; UO-31 renal; TK-10 renal; ACHN renal; CAKI-1 renal; CCRF-CEM leukemia; MOLT-4 leukemia; SNB-19 CNS; A498 renal.
Assay in all cases: NCI-60 one-dose screen, 48 h (100 = growth as untreated, 0 = no growth, -100 = all killed)
Conditions in all cases: 10 µM unless noted

About 83,000 compounds went through this panel and 20% of them were active in at least one assay; those are over-represented in the sample as a whole.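 Step 1: grow cells in 96-well plates. Step 2: add test compound at a single concentration. Step 3: incubate 48 h. Step 4: record percent growth.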 Unmarked numbers belong to inactive results. Calls of active or inactive are those of the source. How the source made its calls: active means growth percent below 10; inactive means the rest.

As to `N/C(=N\C(N)=N\c1nc2ccccc2s1)c1ccncc1`, the growth in the assay with HCT-15 colon was 35.3%; with HT29 colon, 27.7%; in the assay with U251 CNS, 71%; in the assay with PC-3 prostate, 73.9%; in the assay with SK-MEL-5 melanoma, 59%; in the assay on UACC-62 melanoma it was 44.6%. Also, the growth with LOX IMVI melanoma is 55.8%; with SK-MEL-28 melanoma it was 66.9%; in the assay on SK-MEL-2 melanoma, 41%; with EKVX NSCLC, 78.9%; in the assay on SN12C renal, 72.6%; with UO-31 renal it was 64.2%. The growth with TK-10 renal is 109%; in the assay on ACHN renal it was 75.8%; with CAKI-1 renal, 44.9%; in the assay with CCRF-CEM leukemia, 63%; in the assay on MOLT-4 leukemia, 45.2%.

For `O=C1NN(C(=O)c2ccc(Cl)cc2)C(c2ccccc2)=N/C1=C\c1cn(-c2ccccc2)nc1-c1ccccc1`, the growth in the assay on HCT-15 colon was 92.6%; with HT29 colon, 87.8%; in the assay with SNB-19 CNS it was 90.7%; in the assay on U251 CNS, 92.4%; in the assay on SK-MEL-5 melanoma it was 79.9%; with UACC-62 melanoma, 91%. For the same compound, the growth in the assay with LOX IMVI melanoma was 97.6%; in the assay on SK-MEL-28 melanoma, 94.8%; in the assay on EKVX NSCLC it was 81.4%; in the assay on SN12C renal, 93.2%; with UO-31 renal, 90.6%; in the assay with TK-10 renal, 102%. Besides, the growth with ACHN renal is 98.5%; with CAKI-1 renal, 80.4%; with A498 renal, 69%; with MOLT-4 leukemia, 98.6%.

As to `COc1ccc(Nc2nn3c(C)cc(C)nc3c2C(=O)Nc2ccc(C)cc2)c(OC)c1`, the growth is 101% in the assay with HCT-15 colon; 101% in the assay on HT29 colon; 101% in the assay on SNB-19 CNS; 94.8% with U251 CNS; 103% with SK-MEL-5 melanoma; 93% with UACC-62 melanoma. The growth in the assay with LOX IMVI melanoma was 109%; in the assay on SK-MEL-28 melanoma it was 94.4%; in the assay with SK-MEL-2 melanoma, 92.7%; in the assay with EKVX NSCLC, 103%; with SN12C renal, 98.4%; in the assay on UO-31 renal it was 82%. Moreover, the growth in the assay with TK-10 renal was 107%; in the assay with ACHN renal it was 101%; in the assay with CAKI-1 renal, 95.7%; in the assay with A498 renal it was 117%; in the assay with CCRF-CEM leukemia, 106%; in the assay on MOLT-4 leukemia, 107%.

In the case of `COc1ccc(-c2c(N)n[nH]c2-c2cc(OC)c(OC)c(OC)c2)cc1`, the growth with HCT-15 colon was 24.6%; in the assay with HT29 colon it was 4.25% (active); in the assay with SNB-19 CNS, 35.9%; in the assay on U251 CNS, 23.5%; in the assay with SK-MEL-5 melanoma it was 0.844% (active); in the assay on UACC-62 melanoma, 25.7%. Further, the growth in the assay on LOX IMVI melanoma was 43.2%; with SK-MEL-28 melanoma it was 50.4%; in the assay on EKVX NSCLC, 48%; in the assay with SN12C renal, 38.5%; in the assay on UO-31 renal it was 27.3%; in the assay with TK-10 renal it was 59.8%. In addition, the growth with ACHN renal was 40%; with CAKI-1 renal it was 57%; with MOLT-4 leukemia, 25.4%.

Regarding `COc1ccc(/C=C2\N=C(c3ccccc3)N(C(=O)c3ccccc3O)NC2=O)cc1`, the growth was 104% in the assay with HCT-15 colon; 104% with HT29 colon; 96.6% in the assay on SNB-19 CNS; 94.2% with U251 CNS; 101% in the assay on SK-MEL-5 melanoma; 82.8% with UACC-62 melanoma. Also, the growth is 95.6% in the assay on LOX IMVI melanoma; 109% in the assay with SK-MEL-28 melanoma; 88.3% with EKVX NSCLC; 86.6% in the assay with SN12C renal; 95.9% in the assay on UO-31 renal; 97.7% in the assay with TK-10 renal. Moreover, the growth with ACHN renal was 103%; in the assay with CAKI-1 renal, 97.9%; in the assay with A498 renal, 73.6%; with MOLT-4 leukemia, 48.3%.

On to `Cc1ccc(S(=O)(=O)c2nc(-c3ccccc3)oc2S(C)(=O)=O)cc1`, for which the growth in the assay with HCT-15 colon is -14.2% (active); in the assay with HT29 colon it was -6.17% (active); in the assay on SNB-19 CNS it was 60.9%; in the assay on U251 CNS, 60.7%; with SK-MEL-5 melanoma, 88.8%; in the assay with UACC-62 melanoma it was 75.7%. In addition, the growth is -32.7% (active) in the assay on LOX IMVI melanoma; 62.6% in the assay on SK-MEL-28 melanoma; 67.5% in the assay on SK-MEL-2 melanoma; 74.1% in the assay with EKVX NSCLC; 0.543% (active) in the assay on SN12C renal; 2.62% (active) in the assay on UO-31 renal. Besides, the growth with ACHN renal was -99.7% (active); in the assay with CAKI-1 renal it was -98.9% (active); with A498 renal it was 85.2%; in the assay on CCRF-CEM leukemia it was 0.985% (active); with MOLT-4 leukemia, -16.3% (active).

Consider `O=S(=O)(NCCCNc1nccc(-n2ccc3cccnc32)n1)c1ccc(Br)cc1`, for which the growth with HCT-15 colon was 102%; in the assay with HT29 colon it was 107%; with SNB-19 CNS, 102%; in the assay on U251 CNS it was 106%; in the assay with SK-MEL-5 melanoma it was 101%; with UACC-62 melanoma, 99.5%. In addition, the growth in the assay with LOX IMVI melanoma was 96.3%; with SK-MEL-28 melanoma, 108%; with SK-MEL-2 melanoma, 108%; in the assay with EKVX NSCLC, 93%; with SN12C renal it was 102%; with UO-31 renal, 107%. For the same compound, the growth in the assay with TK-10 renal was 121%; in the assay with ACHN renal, 108%; with CAKI-1 renal, 94.2%; in the assay with A498 renal, 102%; with CCRF-CEM leukemia it was 102%; in the assay on MOLT-4 leukemia, 100%.

For `O=C(Nc1cccc(-n2cc(-c3ccncc3)c(-c3ccc(Cl)c(O)c3)n2)c1)Nc1ccc(Cl)c(Cl)c1`, the growth was 19.8% in the assay with HCT-15 colon; 45.9% with HT29 colon; 30.3% in the assay with SNB-19 CNS; 12.4% in the assay with U251 CNS; -40.2% (active) in the assay on SK-MEL-5 melanoma; 14.9% with UACC-62 melanoma. The growth in the assay with LOX IMVI melanoma is 21.9%; with SK-MEL-28 melanoma, 24.6%; in the assay on SK-MEL-2 melanoma, -25.4% (active); in the assay with SN12C renal, 18%; in the assay with UO-31 renal it was 21%; in the assay with TK-10 renal it was 7.16% (active). In addition, the growth was 12.8% with ACHN renal; 22.5% in the assay on CAKI-1 renal; 31.1% with A498 renal; 13.7% in the assay with CCRF-CEM leukemia; 7.64% (active) in the assay on MOLT-4 leukemia.

For `Cc1ccc2ccccc2c1C[n+]1ccccc1`, the growth in the assay on HCT-15 colon is 107%; in the assay on HT29 colon, 92%; with U251 CNS it was 83.6%; in the assay on PC-3 prostate it was 83.4%; with SK-MEL-5 melanoma, 110%; in the assay on UACC-62 melanoma it was 99.8%. Also, the growth in the assay with LOX IMVI melanoma was 94.5%; in the assay on SK-MEL-28 melanoma, 110%; in the assay with SK-MEL-2 melanoma, 111%; in the assay with EKVX NSCLC it was 58.2%; with SN12C renal it was 98.4%; with UO-31 renal, 84%. Moreover, the growth with TK-10 renal was 88.4%; with ACHN renal, 106%; in the assay on CAKI-1 renal, 92.8%; in the assay with A498 renal, 79.3%.
